Results on eleven molecules are retold here after PubChem BioAssay AID2284330 (EPA ToxCast).

Molecules are shown by their SMILES. Results filed as inconclusive are left out. Activity calls are given as the source filed them. The calls were made as follows: active = hit-call score of the fitted dose curve at least 0.9, where 1 is the maximum; inconclusive = response in the unintended direction; inactive = score below 0.9.

Usually AC50 stands for the concentration at which the activity in the assay is half-maximal.

In this test the test system is frog Glucocorticoid Receptor (GR), gene 397897. Put plainly: ATG_frGR_EcoTox2: Attagene TRANS-FACTORIAL EcoTox-2 HepG2 Assay for frog Glucocorticoid Receptor (GR). The method, then:
ATG_EcoTox2 is a cell-based, multiplexed assay created by modifying the existing Attagene TRANS-FACTORIAL system to include a panel of nuclear receptors from some or all the following species: human (Homo sapiens), african clawed frog (Xenopus laevis), rainbow trout (Oncorhynchus mykiss), japanese medaka (Oryzias latipes), and zebrafish (Danio rerio). The ECOTOX2-FACTORIAL format uses HepG2, a human liver cell line, with measurements taken at 24 hours after chemical dosing in a 24-well plate. ATG_frGR_EcoTox2 is one of 29 assay components calculated in the ATG_EcoTox2 assay. It is designed to make measurements of mRNA induction, a form of inducible reporter, as detected with fluorescence intensity signals by Reverse transcription polymerase chain reaction (RT-PCR) and Capillary electrophoresis technology.The assay endpoint ATG_frGR_EcoTox2 was analyzed in the positive analysis fitting direction relative to DMSO as the negative control and baseline of activity. Using a type of inducible reporter, measures of mRNA for gain-of-signal activity can be used to understand the reporter gene at the transcription factor-level as they relate to the gene for glucocorticoid receptor. Furthermore, this assay endpoint can be referred to as a primary readout, because this assay has produced multiple assay endpoints where this one serves a reporter gene function. To generalize the intended target to other relatable targets, this assay endpoint is annotated to the nuclear receptor intended target family, where the subfamily is steroidal.
Human liver HepG2 cells are transiently transfected with multiple reporter transcription units (MRTUs) in 6-well plates using FuGene 6 reagent (Roche; 3 ml FuGene/1 mg DNA). The MRTU constructs are regulated by a cis-regulating element (promoter). Each RTU expresses a GAL4-UAS that regulates the transcription of a nearby target reporter gene sequence. A major difference between the CIS and TRANS system is that in CIS activities of endogenous TFs are measured, whereas the TRANS assay evaluates changes in activities of exogenous, chimeric NR-Gal4 proteins. […] At the end of 24 hour incubation, total RNA was isolated using TriZol reagent (Invitrogen). The isolated RNA is then reverse-transcribed using oligo(dT) primer and Mo-MLV reverse transcriptase (Invitrogen) with DNAse I (Ambion) treatment for 30 min. The one-tenth of the produced cDNA was amplified by PCR using Taq DNA polymerase (Invitrogen) and two reporter sequence-specific primers. The PCR products were fluorescently labeled by primer extension with 6-arboxyfluorescein (6-FAM) 5'-labeled reporter sequence-specific primer (2 min at 95 C, 20 s at 68 C and 10 min at 72 C) and these products were digested with 5U of HpaI (New England Biolabs) for 2h at 37 C. The fragments were purified using Qiaquick PCR columns (Qiagen), analyzed on an ABI 3130xL genetic analyzer (Applied Biosystems) with peak positions identified by using a set of X-rhodamine (ROX)-labeled MapMarker1000 molecular weight standards (BioVentures). The raw capillary electrophoresis data was processed using Attagraph software (Attagene).
As to `CC(C)(Oc1ccc(C2CC2(Cl)Cl)cc1)C(=O)O` (stereo unspecified), the outcome was inactive.
With `CC(C)OC(=O)C(C)(C)Oc1ccc(C(=O)c2ccc(Cl)cc2)cc1`, the molecule was classed as inactive.
In the case of `CC(c1cc2ccccc2s1)N(O)C(N)=O` (stereo unspecified), the AC50 is 34.3 µM (active).
Still for that read-out and setting: under `CN(CCOc1ccc(CC2SC(=O)NC2=O)cc1)c1ccccn1` (stereo unspecified) stands 30.8 µM (active).
Consider `Cc1ccc(C)c(OCCCC(C)(C)C(=O)O)c1`, for which the result was inactive.
For `CC(C)(Oc1ccc(CCNC(=O)c2ccc(Cl)cc2)cc1)C(=O)O`, the molecule was classed as inactive.
Take `C[C@@H]1C[C@H]2[C@@H]3CCC4=CC(=O)C=C[C@]4(C)[C@@]3(F)[C@@H](O)C[C@]2(C)[C@@]1(O)C(=O)COP(=O)(O)O`: the AC50 is 0.00998 µM (active).
Consider `Cc1cccc(Nc2cc(Cl)nc(SCC(=O)O)n2)c1C`, for which the outcome was inactive.
`C=C(c1ccc(C(=O)O)cc1)c1cc2c(cc1C)C(C)(C)CCC2(C)C`: the call was inactive.
The same measure, in the same setting: under `C[C@]12C=CC(=O)C=C1CC[C@@H]1[C@@H]2C(=O)C[C@@]2(C)[C@H]1CC[C@]2(O)C(=O)CO` stands “inactive”; under `CC(C)(Oc1ccc(Cl)cc1)C(=O)O`, “inactive”.
